# From article PMC11574364
# Target: SETD1A (Homo sapiens, UniProt O15047)
# Test: protein domain microarray probed with biotinylated miRNA; Domain array: 20 mM Tris-HCl pH 7.4, 200 mM KCl, 0.2 mM EDTA, 0.05% NP40, 2 ug/ul heparin, overnight 4 C. ORF array: PBS pH 7.0 with RNase inhibitor, 100 ng RNA; high values mean tight binding
# Conditions: ssRNA
# Chain of SETD1A (O15047 60-200): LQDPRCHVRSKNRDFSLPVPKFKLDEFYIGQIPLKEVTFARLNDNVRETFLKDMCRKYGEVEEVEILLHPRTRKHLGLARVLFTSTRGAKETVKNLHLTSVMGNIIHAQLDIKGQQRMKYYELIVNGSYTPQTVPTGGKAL
row,Sequence,binding signal [fluorescence intensity]
1,UGAGGUAGUAGGUUGUGUGGUU,213 ± 11.9
2,UGAGGUAGUAGGUUGUAUAGUU,36 ± 1.17
3,UGAGGUAGUAGGUUGUAUGGUU,99.9 ± 23.9
4,UAGCUUAUCAGACUGAUGUUGA,23.2 ± 2.69
5,CAGUGCAAUGAUGAAAGGGCAU,64.7 ± 9.41
6,AGAGGUAGUAGGUUGCAUAGUU,95.585 ± 0.0212

# Target: IGF2BP1(3-4) (Homo sapiens, UniProt Q9NZI8)
# Sequence (Q9NZI8 388-577): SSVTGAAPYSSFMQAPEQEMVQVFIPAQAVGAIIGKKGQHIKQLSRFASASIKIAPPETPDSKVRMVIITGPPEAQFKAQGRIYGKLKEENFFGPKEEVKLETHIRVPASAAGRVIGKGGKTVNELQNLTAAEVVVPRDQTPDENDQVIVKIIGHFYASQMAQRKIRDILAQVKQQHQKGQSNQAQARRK
# Test: as above
# Conditions: ssRNA
row,Sequence,binding signal [fluorescence intensity]
1,UGAGGUAGUAGGUUGUGUGGUU,1118 ± 5.57
2,UGAGGUAGUAGGUUGUAUAGUU,262 ± 8.37
3,UGAGGUAGUAGGUUGUAUGGUU,1615 ± 5.45
4,UAGCUUAUCAGACUGAUGUUGA,22 ± 1.81
5,CAGUGCAAUGAUGAAAGGGCAU,436 ± 8.23
6,AGAGGUAGUAGGUUGCAUAGUU,955 ± 10.5

# Target: VIGILIN(6-10) (Homo sapiens, UniProt Q00341)
# Sequence (Q00341 495-900): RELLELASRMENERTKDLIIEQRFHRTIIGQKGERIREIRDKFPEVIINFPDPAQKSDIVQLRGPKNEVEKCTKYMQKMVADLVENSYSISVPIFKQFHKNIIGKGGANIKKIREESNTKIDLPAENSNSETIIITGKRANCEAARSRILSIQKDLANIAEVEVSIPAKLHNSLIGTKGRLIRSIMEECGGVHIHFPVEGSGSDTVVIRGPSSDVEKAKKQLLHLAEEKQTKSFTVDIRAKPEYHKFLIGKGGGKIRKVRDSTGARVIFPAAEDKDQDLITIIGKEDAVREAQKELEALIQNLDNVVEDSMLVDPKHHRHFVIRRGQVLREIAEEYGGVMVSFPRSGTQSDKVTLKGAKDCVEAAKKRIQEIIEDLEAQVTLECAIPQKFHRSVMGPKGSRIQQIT
# Test: as above
# Conditions: ssRNA
row,Sequence,binding signal [fluorescence intensity]
1,UGAGGUAGUAGGUUGUGUGGUU,498 ± 6.91
2,UGAGGUAGUAGGUUGUAUAGUU,26.1 ± 2.47
3,UGAGGUAGUAGGUUGUAUGGUU,270 ± 12.9
4,CAGUGCAAUGAUGAAAGGGCAU,43.4 ± 1.94
5,AGAGGUAGUAGGUUGCAUAGUU,91.1 ± 6.12

# Target: T1, RBM18 (Homo sapiens, UniProt Q96H35)
# T1 sequence: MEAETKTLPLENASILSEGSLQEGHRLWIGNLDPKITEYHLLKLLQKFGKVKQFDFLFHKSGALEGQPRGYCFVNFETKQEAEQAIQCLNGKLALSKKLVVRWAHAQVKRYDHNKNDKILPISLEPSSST
# Test: as above
# Conditions: ssRNA
row,Sequence,binding signal [fluorescence intensity]
1,UGAGGUAGUAGGUUGUGUGGUU,312 ± 45.3
2,UGAGGUAGUAGGUUGUAUAGUU,110 ± 9.81
3,UGAGGUAGUAGGUUGUAUGGUU,291 ± 10.4
4,UAGCUUAUCAGACUGAUGUUGA,72.6 ± 4.62
5,CAGUGCAAUGAUGAAAGGGCAU,248.1 ± 1.58
6,AGAGGUAGUAGGUUGCAUAGUU,316 ± 12.6
